Measurements as given in PubChem BioAssay (Tox21).
Values joined by “and” are separate entries in the source; they are usually repeats but may differ in a detail not shown here. Equal entries are not always repeated. Records with an inconclusive call do not appear. Entries that show only a call come without a potency. The source holds several records for some structures; these can differ, active in one and inactive in another. Active and inactive are the calls of the source. Unless noted, the call rests on the fitted dose curve.

Tests used:
[1] = qHTS assay to identify small molecule agonists of the vitamin D receptor (VDR) signaling pathway - cell viability counter screen (AID 743224; active means well fitted curve in the direction sought with a large enough effect in the repeat runs; an effect the other way counts as inactive or inconclusive; further: series mostly up to about 63 µM; nearly all actives have a fitted effect of over 50% in size)
Summary of the method: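 In parallel with the bla FRET readout, cytotoxicity toward VDR-bla cells after 16 h compound exposure was assessed by CellTiter-Glo, with luminescence recorded after a 30 min room-temperature incubation.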

[2] = qHTS assay to identify small molecule antagonists of the vitamin D receptor (VDR) signaling pathway - cell viability counter screen (AID 743225; active means well fitted curve in the direction sought with a large enough effect in the repeat runs; an effect the other way counts as inactive or inconclusive; further: nearly all actives have a fitted effect of over 50% in size)
Summary of the method: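 VDR-bla HEK 293T cells, 4 h pre-incubation at 37C, then compound plus 1-alpha,25-dihydroxyvitamin D3 (3 nM final) for 16 h. After the beta-lactamase FRET read, CellTiter-Glo was added to the same wells; luminescence after 30 min at room temperature.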

[3] = qHTS assay to identify small molecule agonists of the NFkB signaling pathway (AID 1159509; active means well fitted curve in the direction sought with a large enough effect in the signal ratio in the repeat runs, not every such curve was filed as active; the % refers to the signal ratio; further: series mostly up to about 61 µM)
Summary of the method: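 Pathway activation was measured in ME-180 cells stably expressing beta-lactamase under NF-kB response element control. Substrate cleavage was read as the 460/530 nm emission shift after 5 hr compound incubation.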

[4] = qHTS assay to identify small molecule agonists of the NFkB signaling pathway - cell viability counter screen (AID 1159515); further: series mostly up to about 61 µM; nearly all actives have a fitted effect of over 55% in size
Summary of the method: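 Plate 2,000 NFkB-bla ME-180 cells/well; incubate overnight. Add compounds, 5 hr at 37 C. Add FRET substrate, 1.5 hr RT. Add CellTiter-Glo, 30 min RT; read luminescence.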

[5] = qHTS assay to identify small molecule agonists of the endoplasmic reticulum stress response signaling pathway (AID 1159516; active means well fitted activation curve with a large enough effect in the signal ratio in the repeat runs, not every such curve was filed as active; the % refers to the signal ratio)
Summary of the method: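 Beta-lactamase expression from the ER stress response element in HeLa reporter cells is quantified with the LiveBLAzer B/G FRET substrate, read at 405 nm excitation after 2 hr at room temperature, following 5 hr compound treatment at 37 C.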

[6] = qHTS assay to identify small molecule agonists of the endoplasmic reticulum stress response signaling pathway - cell viability counter screen (AID 1159517); further: series mostly up to about 61 µM; nearly all actives have a fitted effect of over 50% in size
Summary of the method: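 Cpd-treated ESRE-bla HeLa (5 hr, 37 C) → LiveBLAzer 2 hr RT → CellTiter-Glo 30 min RT → luminescence.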

[7] = qHTS assay to identify small molecule antagonists of the retinoid-related orphan receptor gamma (ROR-gamma) signaling pathway - cell viability counter screen (AID 1159520; active means well fitted curve in the direction sought with a large enough effect in the repeat runs; an effect the other way counts as inactive or inconclusive; further: nearly all actives have a fitted effect of over 50% in size; further: potency means the concentration at half of the fitted maximal effect)
Summary of the method: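 Tet-on ROR gamma CHO cells (1,000/well) were plated 4 hr, given compounds in DMSO for 2 hr at 37 C, then induced with 1 uM final doxycycline for 16 hr. Viability was read as ATP by CellTiter-Glo luminescence after 30 min.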

[8] = target: Nuclear receptor ROR-gamma (Homo sapiens) (UniProt P51449); assay: qHTS assay to identify small molecule antagonists of the retinoid-related orphan receptor gamma (ROR-gamma) signaling pathway (AID 1159521; active means well fitted curve in the direction sought with a large enough effect in the repeat runs; an effect the other way counts as inactive or inconclusive; further: nearly all actives have a fitted effect of over 50% in size; further: potency means the concentration at half of the fitted maximal effect)
Summary of the method: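 Tet-on RORγ CHO cells carrying a ROR response element–luciferase reporter were pretreated with compounds for 2 h, then induced with 1 uM (final) doxycycline hyclate for 16 h at 37 C. Antagonism was read as decreased ONE-Glo luminescence.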

[9] = qHTS assay to identify small molecule agonists of the AP-1 signaling pathway - cell viability counter screen (AID 1159525); further: nearly all actives have a fitted effect of over 55% in size
Summary of the method: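 Each titration point was normalised to DMSO and tetra n-octyl ammonium bromide controls. The read was Cell Titer Glo luminescence after 30 min at RT, following 5 h compound exposure of ME-180 AP-1-bla cells at 37 °C.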

[10] = qHTS assay to identify small molecule agonists of the AP-1 signaling pathway (AID 1159526)

| Compound | Potency [1] | outcome [2] | outcome [3] | outcome [4] | outcome [5] | outcome [6] | Potency [7] | Potency [8] | Potency [9] | outcome [10] | activation [10] |
| --- | --- | --- | --- | --- | --- | --- | --- | --- | --- | --- | --- |
| O=C(CC(C(=O)OC1CCCCC1)S(=O)(=O)O)OC1CCCCC1 (configuration not stated) | inactive | inactive | inactive | inactive | inactive | inactive | inactive and 53.8 µM (active) | inactive | inactive | inactive |  |
| CSCCC=O | inactive | inactive | inactive | inactive | inactive | inactive | inactive | inactive | inactive | inactive |  |
| Cc1cc(C)c(C)cc1C |  | inactive | inactive | inactive | inactive | inactive | inactive | inactive | inactive | inactive |  |
| CC1=CC(=O)NS(=O)(=O)O1 | inactive | inactive | inactive | inactive | inactive | inactive | inactive |  | inactive | inactive |  |
| O=[N+]([O-])c1ccc(/C=C/c2ccc([N+](=O)[O-])cc2S(=O)(=O)O)c(S(=O)(=O)O)c1 | inactive | inactive | inactive | inactive | inactive | inactive | inactive | inactive | inactive | inactive |  |
| Cc1ccc2oc(=O)ccc2c1 | inactive | inactive | inactive | inactive | inactive | inactive | inactive |  | inactive | inactive |  |
| CC1=CCC2CC1C2(C)C (configuration not stated) |  | inactive | inactive | inactive | inactive | inactive | inactive | inactive | inactive | inactive |  |
| Cc1occc(=O)c1O | inactive | inactive | inactive | inactive | inactive | inactive | inactive | inactive | inactive | inactive |  |
| CN(C)CCCN |  | inactive | inactive | inactive | inactive | inactive | inactive | inactive | inactive | inactive |  |
| O=C(OCCOCCOC(=O)c1ccccc1)c1ccccc1 | inactive | inactive | inactive | inactive | inactive | inactive | inactive |  | inactive | inactive |  |
| C[C@H]1C[C@H]2[C@@H]3CCC4=CC(=O)C=C[C@]4(C)[C@@]3(F)[C@@H](O)C[C@]2(C)[C@@]1(O)C(=O)CO |  |  | inactive | inactive | inactive | inactive | inactive | inactive | inactive | inactive |  |
| CC(=O)Nc1cccc(O)c1 | inactive | inactive | inactive | inactive | inactive | inactive | inactive |  | inactive | inactive |  |
| O=C=NCCCCCCN=C=O |  | inactive | inactive | inactive | inactive | inactive | inactive | 26.7 µM (active) and inactive | inactive | inactive |  |
| CCCCCCCCC/C=C/CC1CC(=O)OC1=O (configuration not stated) | inactive | inactive | inactive | inactive | inactive | inactive | inactive |  | inactive | inactive |  |
| CCCCC(CC)COC(=O)CS (configuration not stated) |  | inactive | inactive | inactive | inactive | inactive | inactive |  | inactive | inactive |  |
| CCCCCCCCCC |  | inactive | inactive | inactive | inactive | inactive | inactive |  | inactive | inactive |  |
| Cc1ccc(N(C)C)cc1 | inactive | inactive | inactive | inactive | inactive | inactive | inactive |  | inactive | inactive |  |
| O=C(O)CCCC[C@@H]1SC[C@@H]2NC(=O)N[C@@H]21 | inactive | inactive | inactive | inactive | inactive | inactive | inactive |  | inactive | inactive |  |
| O=S(=O)(O)c1ccc2ccccc2c1 |  | inactive | inactive | inactive | inactive | inactive | inactive |  | inactive | inactive |  |
| C#CCN(C)Cc1ccccc1 |  | inactive | inactive | inactive | inactive | inactive | inactive |  | inactive | inactive |  |
| OCCOCCOCCO | inactive | inactive | inactive | inactive | inactive |  | inactive | inactive | inactive | inactive |  |
| CCCCCCCCCCCCCCO | inactive | inactive | inactive | inactive | inactive | inactive | inactive |  | inactive | inactive |  |
| CCN(CC)c1ccc(C(=O)c2ccccc2C(=O)O)c(O)c1 | inactive | inactive | inactive | inactive | inactive | inactive | inactive |  | inactive | inactive |  |
| O=C(O)[C@H](O)[C@@H](O)[C@H](O)[C@H](O)CO | inactive | inactive | inactive | inactive | inactive | inactive | inactive |  | inactive |  | 7.9% [at 2.72 µM] (inactive) |
| C[Si](O[Si](C)(C)C)O[Si](C)(C)C | inactive | inactive | inactive | inactive | inactive |  | inactive | inactive | inactive | inactive |  |
| CCCCCCOCCO |  | inactive | inactive | inactive | inactive | inactive | inactive |  | inactive | inactive |  |
